Assay [1] can be described thus: qHTS assay to identify small molecule antagonists of the retinoid acid receptor (RAR) signaling pathway - cell viability counter screen (AID 1159551). Further: nearly all actives have a fitted effect of over 35% in size. Further: potency means the concentration at half of the fitted maximal effect. The gist of the method: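 Cells (C3RL4) are plated, incubated overnight, dosed with compound in DMSO, then given retinol at 1 uM final. After 6 h at 37 C, CellTiter-Glo is added and luminescence read following 30 min at room temperature.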

Assay [2] is described as follows: qHTS assay to identify small molecule agonists of the RXR signaling pathway - cell viability counter screen (AID 1159529). Further: series mostly up to about 77 µM; nearly all actives have a fitted effect of over 50% in size. The gist of the method:
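Compounds dissolved in DMSO were pinned onto HEK 293T cells carrying a beta-lactamase reporter under RXR-alpha control and incubated 16 hr. Cytotoxicity was then quantified by CellTiter-Glo luminescence.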

A short description of assay [3]: qHTS assay to identify small molecule agonists of the retinoic acid receptor (RAR) signaling pathway (AID 1159553). Further: potency means the concentration at half of the fitted maximal effect. The gist of the method:
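Seed C3RL4 reporter cells at 1,000 per well and incubate overnight at 37 C. Add compounds in DMSO, incubate 6 hr. Add luciferase reagent, wait 30 min at room temperature, read luminescence.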
On the technique in general: In qHTS, concentration-response curves come from the screen itself.

Assay [4] can be described thus: qHTS assay to identify small molecule antagonists of the retinoic acid receptor (RAR) signaling pathway (AID 1159552; further: nearly all actives have a fitted effect of over 50% in size). The gist of the method: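 Test chemicals and DMSO controls were pin-transferred onto C3RL4 cells a day after seeding; retinol (1 uM final) followed at once. Luminescent reporter output was quantified after 6 hr of co-incubation and 30 min with detection reagent.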

The nature of assay [5]: qHTS assay to identify small molecule antagonists of the estrogen related receptor (ERR) signaling pathway - cell viability counter screen (AID 1224818). Further: series mostly up to about 46 µM. The gist of the method: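 ERR cells, 2,000/well; 6 h settle at 37 C/5% CO2; compound pin transfer (DMSO); 17.5 h at 37 C; CellTiter-Fluor, 30 min, fluorescence read.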
Assay [6] can be described thus: qHTS assay to identify small molecule antagonists of the estrogen related receptor signaling pathway with the pleiotropic PPARgamma coactivator (PGC) cell viability counter screen (AID 1224822; further: series mostly up to about 46 µM). The gist of the method:
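Multiplexed viability counter screen run in PGC/ERR cells treated with compounds for 17.5 h at 37 C; live-cell protease signal measured by CellTiter-Fluor fluorescence.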

A short description of assay [7]: qHTS assay to identify small molecule antagonists of the estrogen related receptor (ERR) signaling pathway (AID 1224819;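 further: luminescence from an ERR-driven luciferase reporter measured with One-Glo reagent; series mostly up to about 46 µM; nearly all actives have a fitted effect of over 50% in size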). The essentials:
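qHTS in ERR cells, 2,000/well, 1536 format. Cpd (DMSO) added after 6 h settle, 18 h 37 C. One-Glo luminescence, 30 min RT.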

Assay [8] in a line: qHTS assay to identify small molecule agonists of the estrogen related receptor (ERR) signaling pathway (AID 1224820). The gist of the method:
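Luminescence readout (One-Glo, 30 min RT) from NTP-supplied ERR cell line exposed to compounds for 18 h at 37 C. Cells seeded 2,000 per well and pre-incubated 6 h before pin-tool compound transfer.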

For assay [9], the system named is estrogen-related receptor alpha (ERRalpha) with PGC-1alpha coactivator, human. Nature of the assay: qHTS assay to identify small molecule antagonists of the estrogen related receptor signaling pathway with the pleiotropic PPARgamma coactivator (PGC) (AID 1224821; calls by dose curve;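 further: series mostly up to about 46 µM; lower luminescence signal means antagonism of PGC/ERR signalling; nearly all actives have a fitted effect of over 50% in size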). The essentials: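 PGC/ERR reporter cells; 6 h pre-incubation 37 C/5% CO2; pin-tool compound in DMSO, 18 h 37 C; One-Glo added, 30 min RT; luminescence read. qHTS antagonist mode.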

Assay [10] in a line: qHTS assay to identify small molecule agonists of the estrogen related receptor signaling pathway with the pleiotropic PPARgamma coactivator (PGC) (AID 1224823). The gist of the method: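 Luminescence readout (One-Glo, 30 min RT) from PGC/ERR cell line treated 18 h at 37 C with pin-tool-delivered DMSO compound solutions; cells plated 6 h before dosing. Quantitative HTS format.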

Inconclusive results are not listed. A call without a number means that no potency is given here. Calls of active or inactive are those of the source. Unless noted, the call rests on the fitted dose curve; in most records, active means well fitted curve in the direction sought with a large enough effect in the repeat runs; inconclusive means weak or mixed curves; inactive means no such curve, though single readings can be large; an effect the other way counts as inactive or inconclusive.

Take `C[N+]1(CC2COC(c3ccccc3)(C3CCCCC3)O2)CCCCC1` (stereo unspecified): the Potency result in [1] was “inactive”.

As for `CCCCCCCC#N`, the Potency result in assay [1] was “inactive”.

On to `CCCCC(=O)OCC(=O)[C@H]1[C@H](C)C[C@H]2[C@@H]3C[C@H](F)C4=CC(=O)C=C[C@]4(C)[C@@]3(F)[C@@H](O)C[C@@]21C`, for which the Potency entry in [1] was “inactive”.

As for `O=C(Nc1ccc(S(=O)(=O)N2CCOCC2)cc1)c1cc(Cl)ccc1NS(=O)(=O)c1ccc(Cl)s1`, the Potency entry in assay [2] and in assay [3] was “inactive” each time.

Turning to `CC(C)O.CC(C)O.CCOC(=O)/C=C(\C)O.CCOC(=O)/C=C(\C)O.[Ti]`, the Potency entry in assay [2], in [4] and in [3] was “inactive” each time.

In the case of `O=C1CCCCCCCCCCCC(=O)OCCO1`, the Potency entry in assay [1] was “inactive”.

In the case of `CC1=CC[C@H](C(C)C)C=C1`, in assay [1], the Potency result was “inactive”.

For the compound `CN(C)c1ccc(CCO)cc1`, the Potency result in [2] and in assay [3] was “inactive” in each case.

As to `CO[C@@H]1[C@H](OC(=O)/C=C/C=C/C=C/C=C/C(=O)O)CC[C@]2(CO2)[C@H]1[C@@]1(C)O[C@@H]1CC=C(C)C`, the Potency entry in assay [1] is “inactive”.

Regarding `CN(C)CCOC(c1ccccc1)c1ccc(Br)cc1` (stereo unspecified), the Potency entry in assay [1] was “inactive”.

Regarding `CCCCCCCCCCCCCCCCOS(=O)(=O)O`, the Potency entry in assay [1] is “inactive”.

For the compound `C/C=C(/C(=C/C)c1ccc(OC(C)=O)cc1)c1ccc(OC(C)=O)cc1`, the Potency result in assay [2] and in assay [3] was “inactive” throughout.

`CN1CCC(N(Cc2cccs2)c2ccccc2)CC1`: the Potency result in assay [1] is “inactive”.

For the compound `Clc1ccc2c(c1)CCc1cccnc1C2=C1CCNCC1`, the Potency result in assay [1] was “inactive”.

For the compound `CCC(CC)Nc1ccc(C)c(C)c1`, the Potency entry in assay [1] is “inactive”.

As to `CC(=O)[O][Al]`, the Potency result in assay [2] and in [3] was “inactive” each time.

Consider `CCc1cc(C2=C(C(=O)O)N(c3ccccc3C(F)(F)F)S(=O)(=O)c3ccccc32)cc2c1OCO2`, for which, in [1], the Potency result is “inactive”.

On to `CCCCc1ncc(/C=C(\Cc2cccs2)C(=O)O)n1Cc1ccc(C(=O)O)cc1`, for which the Potency entry in [2] is “inactive”. Further, the call in [5] and in [6] was inactive.

Regarding `COCCCN1CCC(NC(=O)c2cc(Cl)c(N)c3c2OCC3)CC1`, the Potency entry in assay [2] and in [3] was “inactive” each time.

Turning to `CCOC(=O)C(=O)CCc1ccccc1`, the Potency result in assay [2] and in assay [3] was “inactive” throughout.

Regarding `CN(C)CCCN1c2ccccc2Sc2ccccc21`, the Potency result in [1], in assay [7] and in assay [9] was “inactive” in each case. For the same compound, the result in assay [5], in assay [8] and in [10] was inactive.

With `C/C=C/C(=O)CC`, in assay [1], the activity change, negative = cytotoxicity was -1.29% [at 19 µM] (inactive). Further, the activity, negative = inhibition in assay [4] was 130% [at 19 µM] (inactive).

As to `OCc1cc(C(O)CNCCCCCCOCCCCc2ccccc2)ccc1O` (stereo unspecified), the Potency result in assay [1], in assay [3] and in [9] was “inactive” each time. The call in [8], in assay [6] and in assay [10] was inactive.

For the compound `COc1cc(Cl)ccc1Oc1ccc(Cl)cc1Cl`, in assay [4], the Potency entry is “inactive”.

In the case of `O=C(OCCCCCCOC(=O)c1ccccc1)c1ccccc1`, the Potency result in assay [1] and in assay [4] was “inactive” in each case.

In the case of `Cc1oc2c(NC(=O)c3c(Cl)cccc3Cl)cccc2c1C(C)(C)O`, the Potency entry in [1], in assay [4] and in assay [3] was “inactive” each time.

For `CC(C)Nc1ccc(NC(C)C)c2c1C(=O)c1ccccc1C2=O`, in assay [1], the Potency was 25.3 µM (active). In addition, the Potency result in assay [3] was “inactive”.

As for `CCOC(=O)C(O)c1ccccc1` (stereo unspecified), in [4], the Potency result was “inactive”.

On to `CCN(CC)CCOC(=O)C(c1ccccc1)C1CCCCC1` (stereo unspecified), for which the Potency result in assay [3] was “inactive”.

Take `COc1ccc(S(=O)(=O)N2C(=O)[C@@](c3ccccc3OC)(N3C[C@H](O)C[C@H]3C(=O)N(C)C)c3cc(Cl)ccc32)c(OC)c1`: the Potency entry in assay [1] and in [3] was “inactive” throughout.

With `CCCNCC(O)COc1ccccc1C(=O)CCc1ccccc1` (stereo unspecified), the Potency result in [1] is “inactive”. Besides, the call in assay [5] and in [6] was inactive.

As to `CCCCCCCCCCO[C@@H]1O[C@H](CO)[C@@H](O)[C@H](O)[C@H]1O`, the Potency entry in assay [1] and in assay [3] was “inactive” throughout.

Consider `C[C@@H]1C[C@H]2O[C@@]3(O[C@@H]2C(C)(C)O)[C@H](O)[C@@]2(C)[C@@H]4CC[C@H]5C(C)(C)[C@@H](O[C@@H]6OC[C@@H](O)[C@H](O)[C@H]6O)CC[C@@]56C[C@@]46CC[C@]2(C)[C@@H]13`, for which the Potency result in assay [1] and in assay [4] was “inactive” in each case.

As for `CCN(CC)CCOC(=O)C(Cc1cccc2ccccc12)CC1CCCO1` (stereo unspecified), the Potency entry in assay [1] and in assay [4] was “inactive” throughout.

Turning to `O=C1[C@H]2CCCC[C@H]2C(=O)N1CCCCN1CCN(c2nsc3ccccc23)CC1`, the Potency entry in assay [1], in assay [4] and in [3] was “inactive” each time.

Take `OCCN1CCN(CCCN2c3ccccc3C=Cc3ccccc32)CC1`: the Potency result in assay [1], in [4] and in assay [3] was “inactive” each time.

Take `Nc1ccc(N)c2c1C(=O)c1ccccc1C2=O`: in assay [1], the Potency was 30.6 µM (active). The Potency entry in assay [4] is “inactive”.

As to `CC(=O)c1ccc2c(c1)N(CCCN(C)C)c1ccccc1S2`, the Potency result in assay [1] and in [3] was “inactive” throughout. The call in [5] and in assay [6] was inactive.

For `O=C(Nc1ccccc1)c1ccccc1O`, in assay [3], the Potency is 8.63 µM (active).

`CCCCNc1ccc(C(=O)OCCOCCOCCOCCOCCOCCOCCOCCOCCOC)cc1`: the Potency result in [1] was “inactive”.

Take `CCCCCCCCCCCCN1CCCCCC1=O`: the Potency entry in assay [1], in [4] and in assay [3] was “inactive” each time.

Consider `CCO[Si](CCCCl)(OCC)OCC`, for which the Potency result in assay [1] and in assay [3] was “inactive” throughout.

For `C#C[C@]1(O)CC[C@H]2[C@@H]3CCc4cc(OC5CCCC5)ccc4[C@H]3CC[C@@]21C`, the Potency entry in assay [1] and in assay [3] was “inactive” throughout.

The values above are taken from PubChem BioAssay (Tox21).
